Lassa entry inh = Lassa virus entry inhibition. Lassa virus pseudotype entry inhibition, cell reporter. Potency, µM (top dose mostly 37.9 µM), usual class: inhibitors. 1.2% of 300,000 active; calls by dose curve; tested in HEK293 cells; note: nearly all actives have a fitted effect of over 50% in size
Marburg entry inh = blocks Marburg virus binding to or entry into cells | Marburg virus pseudotyped entry inhibition, cell reporter | Potency, µM (titrated, usually from 37.8 µM), usual class: inhibitors | 1.8% of 300,000 active; calls by dose curve; tested in HEK293 cells
Cycloheximide cs = counter-screen hit for Shiga toxin inhibitors, cycloheximide. cell reporter, cycloheximide protein synthesis inhibition counterscreen. max response, %. 12% of 300,000 active. AID 2314; in the data active = max response mostly above about 13%, no sharp cut-off; inactive = mostly below about 14%; note: read at 38.3 µM for the half of the compounds with a filed dose
Shiga toxin inh = inhibitors of Shiga toxin in Vero cells; Vero cells, Shiga toxin protein synthesis inhibition reporter; inhibition, % at 38.7 µM; 9.2% of 290,000 active; AID 2315; in the data active = inhibition mostly above about 28%, no sharp cut-off; inactive = mostly below about 43%
HCV inhibitor = HCV inhibition; Huh7.5.1 HCVcc-Cre infection, luciferase reporter, 44 h; Potency, µM (highest dose often 41.8 µM), hits mostly inhibitors; 3.4% of 340,000 active; AID 651820; active = well fitted inhibition curve with a large enough effect; inconclusive = small, poorly fitted or top-dose-only effect, or another doubt; inactive = no such curve, though single readings can be large or run the other way
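Reporter virus HCVcc-Cre (~0.5 moi) infects cells exposed to compound; seeding density 1,000 cells/well with 4 h settling beforehand. Luminescence, 15 sec read, taken 44 h post-infection following a 15 min RT substrate incubation.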
FMDV inh = blocks foot and mouth disease virus | FMDV antiviral cell-based qHTS | Potency, µM (top dose mostly 57.9 µM), actives largely listed as inhibitors | 1.2% of 410,000 active; calls by dose curve; tested in HEK293T cells; note: read-out not given here; nearly all actives have a fitted effect of over 45% in size
Of the large screens only hits and unclear results are named; the others gave an inactive call. Most compounds without a hit are left out; they make up all but 13% or so of the library.

O=S(=O)(c1ccccc1)C1(C2CC(c3ccccc3)=NO2)CC(O)C1 (centres undefined)	Cycloheximide cs 11.5 (no result: Lassa entry inh, Marburg entry inh)
CCOC(=O)c1csc(NC(=O)C(C)(C)C)n1	none (no result: Lassa entry inh, Marburg entry inh)
Cc1cc(C)c(OCC(=O)OC(C)C(=O)NCc2ccccc2)c(C)c1 (centres undefined)	none (no result: Cycloheximide cs, Shiga toxin inh)
CC(CC(C)(C)N1CC1)=NO	Marburg entry inh inconclusive, HCV inhibitor inconclusive (no result: Cycloheximide cs, Shiga toxin inh)
Cc1ccc(NC(=O)CN(C)C(=O)Cc2ccccc2F)cc1	none
CC(=O)c1ccc(CCCc2ccc(C(C)=O)cc2)cc1	Marburg entry inh inconclusive (no result: Cycloheximide cs, Shiga toxin inh)
Cc1cc(C)cc(-c2nc(-c3ccncc3)no2)c1	Cycloheximide cs 11 (no result: Lassa entry inh, Marburg entry inh)
CC(=O)Nc1sc(N/N=C/c2ccccc2F)nc1-c1ccc(C)cc1	Cycloheximide cs 41.6, Shiga toxin inh 92.4, HCV inhibitor 12.6µM (no result: Lassa entry inh)
COc1ccc(Cl)cc1NC(=O)CSc1nc(NS(=O)(=O)c2ccc(C)cc2)cc(=O)[nH]1	none
Clc1ccc2nc(-c3ccccn3)c(Nc3ccc4c(c3)OCO4)n2c1	Lassa entry inh inconclusive, HCV inhibitor inconclusive
CCCCN1C(C(=O)c2ccccc2)=C(OC(=O)CC)c2ccccc2S1(=O)=O	Lassa entry inh inconclusive, Marburg entry inh 7.9µM (no result: Cycloheximide cs, Shiga toxin inh, HCV inhibitor)
Cc1ccc(S(=O)(=O)N2CCCC(C(=O)Nc3ccc(NC(=O)c4ccccn4)cc3)C2)cc1 (centres undefined)	Cycloheximide cs 9.1
CC(C)(C)c1ccc(C(=O)Nc2ccccc2NC(=O)c2ccco2)cc1	Lassa entry inh inconclusive, Marburg entry inh inconclusive, Cycloheximide cs 20.2, Shiga toxin inh 29.4, HCV inhibitor 12.6µM
COCC(O)CSc1c([N+](=O)[O-])nc(C)n1Cc1ccc(OC)c([N+](=O)[O-])c1 (centres undefined)	none
CCOC(=O)CSc1nc(N2CCOCC2)c2c(c1C#N)CC(C)(C)N(C)C2	none
CC(OC(=O)c1cccs1)C(=O)NCc1ccccc1 (centres undefined)	none
O=C(Nc1ccc(OC(F)(F)F)cc1)c1cccc(-n2cnnn2)c1	none (no result: Cycloheximide cs, Shiga toxin inh)
NC(=O)CSc1ccc(F)cc1	none
OC(CCN1CCCCC1)(c1ccccc1)C1CCCCC1 (centres undefined)	Marburg entry inh 5µM (no result: Lassa entry inh, HCV inhibitor)
CCOC(=O)c1nc(N/N=C/c2ccccc2)sc1Br	Lassa entry inh inconclusive, Cycloheximide cs 13.3, HCV inhibitor inconclusive
Cc1cc(C(=O)CSc2ccc(F)cc2)cc(C)c1OC(=S)N(C)C	Lassa entry inh inconclusive, Marburg entry inh inconclusive, Cycloheximide cs 57.9, Shiga toxin inh 145.7, HCV inhibitor inconclusive, FMDV inh 0.794µM
O=C(O)c1cccc(N/N=C/c2ccc(OC(F)(F)F)cc2)c1	Lassa entry inh inconclusive, Marburg entry inh inconclusive, Cycloheximide cs 77, Shiga toxin inh 138, FMDV inh 25µM
Cc1cc(C(=O)CS(=O)(=O)c2ccc(F)cc2)cc(C)c1OC(=O)N(C)C	Lassa entry inh inconclusive, Marburg entry inh inconclusive, Cycloheximide cs 43.8, Shiga toxin inh 89.0, HCV inhibitor inconclusive
Cc1cc(C(=O)CS(=O)(=O)c2ccc(Cl)cc2)cc(C)c1O	HCV inhibitor 11.2µM (no result: Lassa entry inh, Marburg entry inh)
CC1CCCC(NC(=O)CCNS(=O)(=O)c2ccc(Br)cc2)C1C (centres undefined)	HCV inhibitor inconclusive (no result: Lassa entry inh, Marburg entry inh)
CCOc1cc(/C=N/Nc2cccc(C(=O)O)c2)ccc1OCC(=O)N1CCCCC1	Marburg entry inh inconclusive, Cycloheximide cs 70, Shiga toxin inh 126
CCOC(=O)c1ccc(NC(=O)C2CCCN(S(=O)(=O)c3ccc(F)cc3)C2)cc1 (centres undefined)	Lassa entry inh inconclusive, Marburg entry inh inconclusive, HCV inhibitor inconclusive, FMDV inh 22.4µM
COc1ccc(N2CC(C(=O)Nc3nnc(C4CCCCC4)s3)CC2=O)cc1 (centres undefined)	none
CCc1ccc(NC(=O)C2CCCN(S(=O)(=O)c3ccc(F)cc3)C2)cc1 (centres undefined)	Lassa entry inh inconclusive, FMDV inh inconclusive (no result: Cycloheximide cs, Shiga toxin inh, HCV inhibitor)
OCCCCC#Cc1c(-c2ccsc2)sc2ccccc12	HCV inhibitor inconclusive (no result: Lassa entry inh, Marburg entry inh)
COc1ccc(CN(C(=O)CSc2nnc(-c3ccc(F)cc3)o2)c2ccc(F)cc2)cc1	Lassa entry inh inconclusive, HCV inhibitor inconclusive
Cc1cc(NC(=O)Nc2ccc(C)c(C)c2)no1	Marburg entry inh inconclusive, Cycloheximide cs 43, Shiga toxin inh 97
Cc1cccc(-c2nc(-c3ccncc3)no2)c1	Lassa entry inh 10µM, Marburg entry inh inconclusive, Cycloheximide cs 40, Shiga toxin inh 133, HCV inhibitor inconclusive
COc1cc(/C=N/NC(=O)CCc2c(C)n[nH]c2C)ccc1O	none
CC(C)(C)c1ccc(C(=O)N/C(=C\c2ccco2)C(=O)Nc2ccccc2C(=O)O)cc1	Cycloheximide cs 30.7, Shiga toxin inh 60.4
CC(=O)Nc1sc(-c2ccccc2)nc1-c1ccccc1	HCV inhibitor 11.2µM
Cc1ccc(-c2nc(-c3cccnc3)no2)cc1	Lassa entry inh inconclusive, Cycloheximide cs 48, Shiga toxin inh 90
OC(CCN1CCCCC1)(c1ccccc1)C1C[C@@H]2C=C[C@H]1C2 (some centres undefined)	HCV inhibitor inconclusive (no result: Lassa entry inh, Marburg entry inh, Cycloheximide cs, Shiga toxin inh)
Cc1ccc(-c2nc(CS(=O)CC(=O)NC3CCCC(C)C3C)c(C)o2)cc1 (centres undefined)	HCV inhibitor inconclusive
Cc1nccc(-c2ccc3c(c2)OCO3)n1	none
CC(C)(C)NC(=S)NNC(=O)[C@H]1C[C@@H]1c1ccccc1	Lassa entry inh 0.89µM
Cc1noc(-c2ccc(-c3noc(-c4ccccc4)n3)cc2)n1	none (no result: Marburg entry inh, Cycloheximide cs, Shiga toxin inh, HCV inhibitor)
COc1cc(OC)cc(-c2ncc3ccccn23)c1	HCV inhibitor inconclusive
O=C(NCc1ccncc1)c1cccc(S(=O)(=O)Nc2ccc(SC(F)F)cc2)c1	none (no result: Cycloheximide cs, Shiga toxin inh)
Cc1ccc(-c2cnc(-c3ccncc3)o2)cc1	Cycloheximide cs 33, Shiga toxin inh 95, HCV inhibitor inconclusive
CC(C)(C)c1ccc(-c2nc(-c3ccncc3)no2)cc1	Lassa entry inh inconclusive, Marburg entry inh inconclusive, Cycloheximide cs 32, Shiga toxin inh 63, FMDV inh inconclusive
CCOC(=O)c1csc(NC(=O)CN2CCN(C)CC2)n1	none (no result: Lassa entry inh, Marburg entry inh)
Cc1cc(NC(=O)Nc2ccc(F)cc2)no1	Cycloheximide cs 26, Shiga toxin inh 69
OC(CCN1CCCCC1)(c1ccccc1)C1CC2C=CC1C2 (centres undefined)	Lassa entry inh inconclusive, Marburg entry inh 6.5µM (no result: Cycloheximide cs, Shiga toxin inh, HCV inhibitor, FMDV inh)
CCOc1ccc(N(CC(=O)N/N=C/c2cc(Br)c(C)o2)S(C)(=O)=O)cc1	none
O=C(Nc1ccccc1F)C1CC1c1ccccc1 (centres undefined)	Shiga toxin inh 41
N#CCC(=O)N/N=C/c1ccc(OCc2ccccc2)cc1	Lassa entry inh inconclusive, Marburg entry inh inconclusive
CC1CCc2nn(CC(=O)NCc3ccc4c(c3)OCO4)cc2C1 (centres undefined)	none (no result: Lassa entry inh, Marburg entry inh)
c1ccc(-c2noc(-c3ccc4ccccc4c3)n2)nc1	Lassa entry inh 0.291µM, Marburg entry inh 1.64µM, HCV inhibitor inconclusive, FMDV inh 3.98µM
c1ccc(-c2noc(-c3ccc4c(c3)OCO4)n2)nc1	Lassa entry inh 0.411µM, Marburg entry inh inconclusive, HCV inhibitor inconclusive (no result: FMDV inh)
CC(=O)Nc1sc(N/N=C/c2ccc(O)cc2)nc1-c1ccc(C)cc1	HCV inhibitor inconclusive (no result: Lassa entry inh, Marburg entry inh)
